A selection: hits, their analogues and other compounds. The true share with any hit is near 5.4%.
IMPase inh – IMPase inhibition in cells; P97697; CHO-M1 cells, IP1 accumulation, HTRF TR-FRET ratio; inhibition (IP1 accumulation), % at 46.1 µM; 120,000 tested, under 10 active; active = well fitted curve in the direction sought with a large enough effect in the signal ratio, not every such curve was filed as active; inconclusive = small, poorly fitted or top-dose-only effect, or a change in a side signal; inactive = no such curve, though single readings can be large or run the other way; the % refers to the signal ratio;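 also: cells stimulated with carbachol in lithium chloride buffer; higher means more IMPase inhibition seen as more IP1 and lower FRET ratio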
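Cellular IMPase inhibition is scored as a rise in cytosolic IP1, detected by competitive TR-FRET between d2-labelled IP1 and a europium anti-IP1 antibody. M1-expressing CHO cells were stimulated with carbachol for 30 min at 37C, with lithium (50 mM LiCl) present in the buffer.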
PNC assembly inh – inhibitors of perinucleolar compartment assembly | AID 2417 | actives 3.1% (n = 140,000) | activity change (PNC), negative = inhibition, % at 10 µM | PC3M PTB-GFP, PNC prevalence imaging, 16 h; hits give low values;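 active = readout at or below -70, meaning at least 70% loss of cells showing the perinucleolar compartment, a nuclear body marking cancer cells; inconclusive = readout between -30 and a set limit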
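Read-out is percentage of cells bearing a perinucleolar compartment, from automated 20x imaging of fixed, Hoechst-stained PC3M PTB-GFP cells. Cells were seeded 4 h, then exposed 16 h to compound (23 nl of library stock) in duplicate plates.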
ALOX15B inhib – blocks human 15-lipoxygenase 2 activity; O15296; purified 15hLO-2, xylenol orange hydroperoxide absorbance; Potency, µM (top dose mostly 57.1 µM), actives largely listed as inhibitors; actives 0.56% (n = 110,000); AID 881; also: nearly all actives have a fitted effect of over 60% in size
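Read-out: hydroperoxide product oxidises ferrous iron, measured as xylenol orange complex via the 573-to-405 nm absorbance ratio after 30 min. Reaction: 50 nM enzyme, 15 min compound preincubation, 45 uM arachidonic acid, 90 min RT, Hepes pH 7.5 with Triton X-100.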
IMPase Li inh – cell-permeable IMPase inhibitors with lithium potentiation; actives 0.35% (n = 210,000); Potency, µM (top dose mostly 59.4 µM), usual class: inhibitors; AID 1457; CHO-M1 cells, IP1 TR-FRET (IP-One), carbachol + lithium;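 also: IP1 builds up when IMPase is blocked and the TR-FRET signal falls; nearly all actives have a fitted effect of over 50% in size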
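CHO-M1, 2000 cells/well, 16–30 h culture; cpd + low Li+, 30 min 37C; lysis with d2-IP1/Eu-anti-IP1 Ab, 10 min RT; TR-FRET 665/620 ratio and 620 channel; AC50 via Hill.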
HPGD block – HPGD (human) dehydrogenase inhibition. P15428. purified HPGD, NADH fluorescence kinetic, PGE2 substrate. Potency, µM, actives largely listed as inhibitors. actives 4.3% (n = 150,000). AID 894; active = well fitted inhibition curve with a large enough effect, not every such curve was filed as active; inconclusive = small, poorly fitted or top-dose-only effect, or another doubt; inactive = no such curve, though single readings can be large or run the other way
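20 nM HPGD preincubated 15 min at room temperature with compound in 50 mM Tris-HCl pH 8, 0.01% Tween 20. Started with 1 mM NAD+ and 30 uM prostaglandin E2; NADH fluorescence (360/450 nm) read 5 times over 30-s intervals, last minus first.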
ALOX12 inhib – inhibitors of human 12-lipoxygenase (ALOX12); purified 12-hLO, xylenol orange hydroperoxide absorbance; Potency, µM (doses to about 57.1 µM), usual class: inhibitors; actives 0.12% (n = 150,000); AID 1452; also: nearly all actives have a fitted effect of over 55% in size
Target sequence (P18054 whole entry, looked up): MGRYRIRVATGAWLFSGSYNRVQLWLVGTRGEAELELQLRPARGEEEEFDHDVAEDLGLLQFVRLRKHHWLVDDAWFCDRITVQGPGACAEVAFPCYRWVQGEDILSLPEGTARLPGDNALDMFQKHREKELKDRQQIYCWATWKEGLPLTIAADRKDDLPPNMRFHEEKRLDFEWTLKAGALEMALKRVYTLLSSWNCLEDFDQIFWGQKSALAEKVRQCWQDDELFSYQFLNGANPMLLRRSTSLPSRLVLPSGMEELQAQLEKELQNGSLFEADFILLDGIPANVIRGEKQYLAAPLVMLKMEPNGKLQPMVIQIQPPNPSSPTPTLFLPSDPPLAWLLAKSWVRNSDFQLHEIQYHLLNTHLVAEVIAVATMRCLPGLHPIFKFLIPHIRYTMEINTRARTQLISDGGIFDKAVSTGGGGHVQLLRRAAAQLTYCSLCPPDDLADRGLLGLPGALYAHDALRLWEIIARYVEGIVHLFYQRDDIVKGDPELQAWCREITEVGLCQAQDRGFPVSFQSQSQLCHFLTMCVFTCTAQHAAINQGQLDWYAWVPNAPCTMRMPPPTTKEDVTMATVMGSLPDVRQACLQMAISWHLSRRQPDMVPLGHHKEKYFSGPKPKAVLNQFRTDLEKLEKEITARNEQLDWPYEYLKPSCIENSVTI
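Hydroperoxide formation by human 12-lipoxygenase from 40 uM arachidonic acid was followed colorimetrically via ferric-xylenol orange complex, using the 573/405 nm absorbance ratio. Enzyme concentration was 150 nM, with 30 min reaction at room temperature.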
Large screens that a line does not name were inactive. Unless noted, calls follow the shape of the dose curve; as a rule, active = well fitted curve in the direction sought with a large enough effect; inconclusive = small, poorly fitted or top-dose-only effect, or another doubt; inactive = no such curve, though single readings can be large; an effect the other way counts as inactive or inconclusive.

C=C(C)C(=O)C1CCCCC1	none (no result: IMPase inh, PNC assembly inh, ALOX15B inhib, ALOX12 inhib)
O=C(CSC1CCCCC1)Nc1ccccc1Br	PNC assembly inh inconclusive, HPGD block 17.8µM (no result: IMPase inh, ALOX15B inhib)
O=C(CCCN1C(=O)c2ccccc2C1=O)Nc1ccccn1	IMPase inh inconclusive, PNC assembly inh inconclusive (no result: ALOX15B inhib)
c1ccc(Cc2nnc3sc(-c4ccncc4)nn23)cc1	PNC assembly inh inconclusive, HPGD block 11.2µM
Cc1onc(-c2ccccc2Cl)c1C(=O)N1CCN(c2nc3ccccc3s2)CC1	PNC assembly inh -113
COC(=O)N/N=C/c1cc(Cl)c(OCc2ccc(F)cc2)c(OC)c1	PNC assembly inh -86.6 (no result: IMPase inh, ALOX15B inhib)
Cc1cc(=O)[nH]c(N/N=C/c2sccc2C)n1	HPGD block 40µM (no result: IMPase inh, ALOX15B inhib)
COc1ccc(OC)c(NC(=S)NCc2ccc(S(N)(=O)=O)cc2)c1	none (no result: IMPase inh, PNC assembly inh, ALOX15B inhib, HPGD block, ALOX12 inhib)
COc1ccc(NC(=O)CCSCCC(=O)Nc2ccc(OC)cc2OC)c(OC)c1	PNC assembly inh inconclusive (no result: IMPase inh, ALOX15B inhib)
C=C(C)Cn1c(SCC(=O)c2ccc(Br)cc2)nc2sc3c(c2c1=O)CCCC3	none (no result: PNC assembly inh, ALOX15B inhib, IMPase Li inh, HPGD block, ALOX12 inhib)
CCCOc1ccc(C2C(C(=O)c3ccc(C)o3)=C(O)C(=O)N2Cc2cccnc2)cc1 (stereo not given)	IMPase Li inh 10µM
Cc1ccccc1-c1nc2c3c(-c4ccccc4)c(-c4ccccc4)oc3ncn2n1	none (no result: PNC assembly inh, ALOX15B inhib, IMPase Li inh, HPGD block, ALOX12 inhib)
COC(=O)c1ccc(NS(=O)(=O)c2ccc(SC)cc2)cc1	none
Nc1ccc(S(=O)(=O)NCc2nccs2)cc1	none (no result: IMPase inh, PNC assembly inh)
COc1ccc(CCNC(=O)c2ccc(N(C)S(=O)(=O)c3ccc(C)cc3)cc2)cc1OC	none (no result: IMPase inh, PNC assembly inh, ALOX15B inhib, HPGD block, ALOX12 inhib)
CCC(CC)C(=O)Nc1cccc(C(=O)NCCc2ccc(S(N)(=O)=O)cc2)c1	PNC assembly inh -101.1
Cc1cccc(Nc2nnc(-c3ccc(C)c(S(=O)(=O)NCC4CCCO4)c3)c3ccccc23)c1 (stereo not given)	none (no result: PNC assembly inh, ALOX15B inhib, IMPase Li inh, HPGD block, ALOX12 inhib)
NS(=O)(=O)c1ccc(NC(=O)Nc2ccccc2F)cc1	none (no result: IMPase inh, PNC assembly inh)
Cc1ccc(-c2nnc(Nc3ccc(O)cc3)c3ccccc23)cc1S(=O)(=O)N1CCCCC1	none (no result: PNC assembly inh, ALOX15B inhib, IMPase Li inh, HPGD block, ALOX12 inhib)
O=C(NCCCN1CCOCC1)c1ccc2c(=O)n(CCc3ccccc3)c(=O)[nH]c2c1	PNC assembly inh -95
O=C(Nc1ccc(OCC(=O)N2CCOCC2)cc1)Nc1cccc(Cl)c1	none (no result: IMPase inh, PNC assembly inh, ALOX15B inhib, HPGD block, ALOX12 inhib)
O=C(COC(=O)c1ccc(NS(=O)(=O)c2ccc3c(c2)OCCO3)cc1)NCC1CCCO1 (stereo not given)	PNC assembly inh -92
CC1CCCCN1C(=O)Cc1ccc(Cl)cc1 (stereo not given)	HPGD block 11µM
c1ccc(-c2nnc(OCc3cccnc3)c3ccccc23)cc1	none (no result: IMPase inh, PNC assembly inh, ALOX15B inhib, HPGD block, ALOX12 inhib)
O=C(CN1C(=O)CCC1=O)Nc1ccc(Br)cc1	ALOX12 inhib 5.6µM
CC(C)[C@@H]1[C@H]2CC[C@H](C2)[C@H]1N	none (no result: PNC assembly inh)
COc1ccc(Oc2ncc3ncc(=O)n(Cc4ccc(F)cc4)c3n2)cc1	HPGD block 32µM (no result: IMPase inh, PNC assembly inh)
CCSc1nnc(NC(=O)C(C(F)(F)F)C(F)(F)F)s1	HPGD block 3.5µM
O=C1C2C3C=CC(C4CC34)C2C(=O)N1/N=C/c1ccc(-c2ccc([N+](=O)[O-])cc2)o1 (stereo not given)	none (no result: IMPase inh, PNC assembly inh, ALOX15B inhib, HPGD block, ALOX12 inhib)
Cc1nc(N2CCCC2)c2nnn(Cc3ccccc3Cl)c2n1	PNC assembly inh inconclusive
O=c1c2cn[nH]c2[nH]c(=S)n1-c1cccc2ccccc12	PNC assembly inh -113, IMPase Li inh inconclusive (no result: IMPase inh, ALOX15B inhib)
CCOc1cc(/C=C2\C(=O)ON=C2C)ccc1OCc1ccccc1	HPGD block 7.08µM (no result: IMPase inh, ALOX15B inhib)
O=C(COc1ccccc1-c1ccccc1)N/N=C/c1cccc2ccccc12	PNC assembly inh inconclusive, HPGD block inconclusive
COc1ccc2[nH]c(=O)c(CN(C(=O)c3ccccn3)c3ccccc3)cc2c1	PNC assembly inh -92, HPGD block inconclusive
O=C(O)c1ccc(CSc2nc3ccc(N4C(=O)C5C6C=CC(C6)C5C4=O)cc3s2)cc1 (stereo not given)	HPGD block 16µM (no result: IMPase inh, ALOX15B inhib)
CC(C)c1nnc(SCC(=O)NCCC2=CCCCC2)n1N	PNC assembly inh inconclusive, ALOX15B inhib inconclusive, HPGD block 16µM

Source: PubChem BioAssay
